In PubChem BioAssay (NCI):
The panel holds about 83,000 compounds, 20% with a hit somewhere; the sample as a whole holds those more often.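 Growth was measured after 48 h exposure to one concentration of compound in 96-well plates. Values under 10 count as active.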 A number with no mark means an inactive call. Activity calls are given as the source filed them.

Test system: MDA-MB-468 breast
Assay: NCI-60 one-dose screen, 48 h (100 = growth as untreated, 0 = no growth, -100 = all killed)
Conditions: 10 µM unless noted

Row | Structure (SMILES) | growth
1 | Nc1nc(N)c2cc(CNc3ccc(Cl)c(Cl)c3)ccc2n1 | -75.3% (active)
2 | c1ccc2cc3c(Nc4ccc(N5CCOCC5)cc4)ccnc3cc2c1 | 87.9%
3 | O=C(c1ccc(Cl)cc1Cl)N1CCOCC1 | 99.5%
4 | COc1ccc(C2CC(c3ccc(Nc4nc(NCCO)nc(N5CCOCC5)n4)cc3)=Nc3c(N)nc(N)nc3N2)cc1 (centres undefined) | 90.3%
